Assay outcomes: PubChem, Small Molecule Screening Facility, UW Madison
RMI-FANCM inh: inhibitors of human RMI core complex binding to FANCM MM2 | Fluorescence polarization, RMI core complex with F-MM2 peptide; hits give low values | FP signal (polarization) at 33 µM | 70,000 tested, 0.58% active | AID 1159607; in the data active = FP signal below about 40
Of the large screens only hits and unclear results are named; the others gave an inactive call; ! = repeats disagree. This excerpt belongs to a sample that is enriched for hits.

Cc1nc(NC(=O)Nc2cccc(Cl)c2)sc1C(=O)NCc1ccco1	none
COc1ccc(C)cc1Nc1nc(C(=O)Nc2cccnc2)cs1	none
CCN1CCOc2ccc(NC(=O)COc3ccccc3OC)cc2C1=O	none
Cn1c(-c2nc(C(=O)NN3CCOCC3)cs2)cc2ccccc21	RMI-FANCM inh 3
Cc1nn(-c2ccccc2)c(N2CCCCC2)c1/C=N\Nc1nc2ccccc2s1	RMI-FANCM inh 8
N#CCCN1CCN(C2=NC(=O)/C(=C\c3ccc(-c4cccc(C(F)(F)F)c4)o3)S2)CC1	none
C=CCN1C(=O)/C(=C\c2cc(C)n(-c3ccc(F)cc3)c2C)C(C(=O)OC)=C1C	RMI-FANCM inh 31
CCc1nnc(NC(=O)/C=C\c2ccc3c(c2)OCO3)s1	none
CCOC(=O)c1oc2nc3c(c(-c4cccnc4)c2c1N)CCc1ccccc1-3	RMI-FANCM inh 37
COc1cc2cc(CNc3ccc(C)cc3)c(=O)n(CC(=O)Nc3ccc(F)cc3F)c2cc1OC	RMI-FANCM inh 9
CC(C)S(=O)(=O)Nc1ccc2c(c1)NC(=O)C(C)(C)CO2	none
CCOC(=O)c1c(N=Cc2ccc(N(CC)CC)cc2O)sc2c1CCCC2	none
Nc1c(S(=O)(=O)c2cccs2)c2nc3ccccc3nc2n1Cc1ccco1	RMI-FANCM inh 12
CC(C)(C)c1ccc(-n2cccc2)c([N+](=O)[O-])c1	none
Cc1ccc(-c2csc3nc(SCC(=O)CCNc4ccccc4)n(-c4ccccc4)c(=O)c23)o1	none
O=C(Cc1csc(SCc2ccc(Cl)cc2)n1)Nc1cccc(F)c1	none
COC(=O)c1ccc2nc(NC(=O)c3ccc(N(C)C)cc3)sc2c1	RMI-FANCM inh -15
OCCN/N=C\c1cc(Cl)cc(Cl)c1O	none
O=S(=O)(c1ccc(-c2nc(-c3ccc(Cl)cc3)cs2)cc1)N1CCOCC1	none
O=C(O)CC(NS(=O)(=O)c1cc(S(=O)(=O)NC(CC(=O)O)c2ccccc2)c2cccc3c2c1NC3=O)c1ccccc1 (stereo not given)	none
Cc1ccc(-n2c(=S)sc3c(=O)n(C)c(SCC(=O)NCc4ccccc4)nc32)cc1	none
Fc1ccc(-c2csc(CN3CCNCC3)n2)cc1	none
CCC(C)n1c(=O)c2ccccc2n(Cc2nc(-c3cccc(Cl)c3)no2)c1=O (stereo not given)	none
Cc1cc(-c2ccccc2)nc(SCC(=O)Nc2cccc(C(F)(F)F)c2)n1	none
COCCNC(=O)Cc1csc2nc(-c3ccccc3)cn12	none
O=[N+]([O-])c1cccc(/C=N\Nc2nc(-c3ccc(Cl)c(Cl)c3)cs2)c1	none
COc1ccc(NC(=O)CO)cc1	none
CC(=O)Oc1cccc2c1C(=O)c1c(OC(C)=O)cc(C(=O)O)cc1C2=O	RMI-FANCM inh 34
CCOC(=O)N1CCc2c(sc(NC(=O)c3cccc(C)c3)c2C(N)=O)C1	none
FC(F)(F)c1cc(-c2ccc(Cl)cc2)nc2cc(-c3ccccc3)nn12	none
CCOC(=O)C1=C(N)C(=O)N(c2ccccc2)C1	none
O=C(COc1cccc2ccc(N3CCOCC3)nc12)Nc1cc(C(F)(F)F)ccc1Cl	none
N#Cc1ccc(-c2cccnc2)[nH]c1=O	none
Oc1c(Cl)cc(Cl)cc1C=Nc1ccc2n[nH]nc2c1	RMI-FANCM inh 25
O=C(Nc1cccc2c1CCCC2)c1cnc2n(c1=O)CCS2	none
O=C(CN1C(=O)/C(=C/c2ccco2)SC1=S)Nc1ccc(C(=O)O)cc1	none
COC(=O)c1ccc(CSc2nc(=O)n3ccc(C)cc3n2)o1	none
COC(=O)N1CCc2c(sc(NC(=O)c3ccc4ncsc4c3)c2C(N)=O)C1	none
CC(=O)Nc1cccc(NC(=O)C(=O)NC2CCCC2)c1	none
Cc1ccc(C)c(Cn2cnc3c(-c4cccc(Cl)c4)csc3c2=O)c1	none
Cc1ccc(-c2csc(/C(C#N)=C/Nc3ccc(Cl)c(C(F)(F)F)c3)n2)cc1	none
COc1ccc(/C=C2\SC(=S)N(CCC(=O)Nc3cc(C)on3)C2=O)cc1OC	none
CCN1CCCc2cc(CCNC(=O)c3ccc(Br)o3)ccc21	none
Cc1sc(N)c(C(=O)c2cccc(C(F)(F)F)c2)c1C	none
O=C(CC1S/C(=N\N=C2CCCCC2)NC1=O)Nc1ccc([N+](=O)[O-])cc1 (stereo not given)	none
O=C1c2c(O)ccc([N+](=O)[O-])c2C(=O)c2c(O)ccc([N+](=O)[O-])c21	RMI-FANCM inh -25
COC(=O)c1ccccc1OC1OC(COC(C)=O)C(OC(C)=O)C(OC(C)=O)C1NC(C)=O (stereo not given)	none
N#CC1=C(S)NC(=O)CC1c1ccccc1[N+](=O)[O-] (stereo not given)	none
COc1cc(Nc2ccc(NC(=O)Nc3cccc(C)c3)cc2)nc(C)n1	none
O=C(Nc1nc(-c2ccc(Br)s2)cs1)c1ccc2ncsc2c1	RMI-FANCM inh 26
CCOC(=O)C1=C(N)CC(C(=O)OCC)=C(N)C1	RMI-FANCM inh 16
Oc1c(Cl)cc(Cl)cc1C=Nc1ccc(N2CCOCC2)cc1	none
N#Cc1c(N=Cc2cc(Br)cc(Br)c2O)sc2c1CCCC2	none
CC(=O)O[C@H]1C[C@@H]2CC[C@@H]3[C@H](CC[C@@]4(C)[C@H]3C[C@H]([N+]3(C)CCCCC3)[C@@H]4OC(C)=O)[C@@]2(C)C[C@@H]1N1CCCCC1	none
OCCN=Cc1cc(Cl)cc(Cl)c1O	none
C[C@H](CCC(=O)O)[C@H]1CC[C@H]2[C@@H]3[C@H](O)C[C@@H]4C[C@H](O)CC[C@]4(C)[C@H]3CC[C@]12C	none
COc1ccccc1-c1cnn2c(N3CCN(Cc4ccccc4)CC3)cc(C)nc12	none
COCCN1CCCc2ccc(NS(=O)(=O)Cc3ccc(Cl)cc3)cc21	RMI-FANCM inh -27
O=C1c2cccc3c(Br)ccc(c23)C(=O)N1CCO	RMI-FANCM inh -1
CSc1cccc(-n2nnc(C(=O)OCc3nc(-c4ccc(OC(C)C)cc4)oc3C)c2C)c1	none
O=C(O)c1nc2nccnc2cc1Br	RMI-FANCM inh 17
Nc1nnc(-c2ccc(Br)cc2)o1	none
COc1ccc(-c2csc(CN3CCN(C(=O)C4CC4)CC3)n2)cc1	none
O=C(Nc1nc(-c2ccc(Br)cc2)cs1)c1ccc(Oc2ccc(C(=O)Nc3nc(-c4ccc(Br)cc4)cs3)cc2)cc1	none
CCSc1nnc(NC(=O)CSc2nn3c(=O)c(C)nnc3s2)s1	none
CCOC(=O)c1nn(-c2ccc(OC)cc2)c(=O)c2c(NC(=O)c3c(OCC)ccc4ccccc34)scc12	none
O=C(NCCc1c[nH]c2ccccc12)C(=O)Nc1ccncc1	none
Cc1cc2cc(CNC(=O)c3ccccc3Br)ccc2n1C	none
CSc1cccc(NC(=O)C(=O)NCC2CCN(Cc3cccs3)CC2)c1	none
O=C(Nc1ccc(S(=O)(=O)N2CCOCC2)cc1)c1ccc(Cl)cc1	none
O=C(Cc1csc(SCc2ccc(F)cc2)n1)NCc1ccco1	none
COCCN1CCCc2ccc(NC(=O)c3cc(C)cc(C)c3)cc21	none
Cc1cc(NC(=O)c2cccc(N3C(=O)CCC3=O)c2)n(-c2nc3ccc(F)cc3s2)n1	none
Cc1ccc2nc(N(CCCN3CCOCC3)C(=O)c3cc(C)on3)sc2c1	none
O=C(Nc1ccc(Br)cc1)c1cnc2n(c1=O)CCS2	none
Cc1cc(-c2ccccc2)nc2oc(C(=O)c3ccc(Cl)cc3)c(N)c12	none
CCOC(=O)C(=O)Nc1c(C)nc2ccc(C)cn2c1=O	none
Cc1sc(NC(=O)c2ccc(S(=O)(=O)N(C)C3CCCC3)cc2)c(C#N)c1C	none
CC1=C(Cl)C(O)=CC(=O)C12Oc1cc(O)c(Cl)c(C)c1C2=O (stereo not given)	RMI-FANCM inh 11
Cc1ncc(CO)c2c1Oc1[nH]c(-c3ccc(F)cc3)nc(=S)c1C2	none
COc1ccc(-c2ccc(=O)n(CCNC(=O)COc3ccc4c(c3)OCO4)n2)cc1	none
CCCOc1ccc(Br)cc1C1C(C(N)=O)=C(C)Nc2ncnn21 (stereo not given)	none
CN1CCOc2ccc(NC(=O)c3ccccc3F)cc2C1=O	none
